# The panel holds about 83,000 compounds, 20% with a hit somewhere; the sample as a whole holds those more often.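 Results are percent growth after 48 hours of single-concentration exposure. 100 means growth as in untreated cells, lower positive values show inhibition; negative values down to -100 show cell death.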 A number with no mark means an inactive call. Active and inactive are the calls of the source. How the source made its calls: active means growth percent below 10; inactive means the rest.
# Columns and labels:
# Assay in all cases: NCI-60 one-dose screen, 48 h (100 = growth as untreated, 0 = no growth, -100 = all killed)
# Conditions in all cases: 10 µM
# NCI-H23 lung = tested on: NCI-H23 lung
# NCI-H226 lung = tested on: NCI-H226 lung
# NCI-H322M lung = tested on: NCI-H322M lung
# HOP-62 NSCLC = tested on: HOP-62 NSCLC
# NCI-H460 lung = tested on: NCI-H460 lung
# HOP-92 NSCLC = tested on: HOP-92 NSCLC
# NCI-H522 lung = tested on: NCI-H522 lung
# A549/ATCC NSCLC = tested on: A549/ATCC NSCLC
# 786-0 renal = tested on: 786-0 renal
# COLO 205 colon = tested on: COLO 205 colon
# DU-145 prostate = tested on: DU-145 prostate
# MALME-3M melanoma = tested on: MALME-3M melanoma
# MDA-MB-231 breast = tested on: MDA-MB-231 breast
# RXF 393 renal = tested on: RXF 393 renal
# SF-268 CNS = tested on: SF-268 CNS
# SF-295 CNS = tested on: SF-295 CNS
# SF-539 CNS = tested on: SF-539 CNS
# UACC-257 melanoma = tested on: UACC-257 melanoma
# M14 melanoma = tested on: M14 melanoma
SMILES,growth (NCI-H23 lung),growth (NCI-H226 lung),growth (NCI-H322M lung),growth (HOP-62 NSCLC),growth (NCI-H460 lung),growth (HOP-92 NSCLC),growth (NCI-H522 lung),growth (A549/ATCC NSCLC),growth (786-0 renal),growth (COLO 205 colon),growth (DU-145 prostate),growth (MALME-3M melanoma),growth (MDA-MB-231 breast),growth (RXF 393 renal),growth (SF-268 CNS),growth (SF-295 CNS),growth (SF-539 CNS),growth (UACC-257 melanoma),growth (M14 melanoma)
CC(=C(c1ccc(OCCN2CCCCC2)cc1)c1ccc(OCCN2CCCCC2)cc1)c1ccccc1,47.2%,82.4%,60.9%,10.4%,41.6%,8.69% (active),64.8%,33.3%,-35.8% (active),-83.9% (active),62.5%,-99.9% (active),4.97% (active),-66.2% (active),34.5%,-57.2% (active),-93.3% (active),-78.9% (active),-47.2% (active)
CC1(C)CC[C@]23CC[C@]4(C)[C@H](CC[C@@H]5[C@@]6(C)CC[C@H](N)C(C)(C)[C@@H]6CC[C@]54C)[C@H]2[C@H]1OC3=O,-94.7% (active),-90% (active),-99.5% (active),-77.2% (active),-13.9% (active),-65.5% (active),-85.5% (active),-88.9% (active),-94.8% (active),-69.5% (active),-79.8% (active),-95.9% (active),-96.3% (active),-95.6% (active),-38.6% (active),-94.5% (active),-99.3% (active),-90.8% (active),-77.6% (active)
Cc1ccc(-c2nc3ccc(C(=O)N=Nc4c(O)[nH]c5ccc(Br)cc45)cc3[nH]2)cc1,-3.58% (active),91.7%,77.7%,68.7%,47.8%,88.3%,25%,87.1%,36.3%,61%,17.2%,90.5%,23%,66.1%,44.3%,93.6%,86.4%,99.7%,55.8%
CCCCCc1ccc(S(=O)(=O)N(C(C)=O)c2cc(-c3csc(N(C)C(C)=O)n3)ccc2N2CCN(C)CC2)cc1,43.6%,72.2%,55.8%,51.6%,-41.6% (active),-2.86% (active),55.5%,40.1%,-16.2% (active),-71.6% (active),46.4%,-93.3% (active),-5.42% (active),-69.7% (active),65.9%,-88.2% (active),-95.7% (active),-34.1% (active),-78.1% (active)
Cc1ccc(C(=O)NCCCNc2nc(Nc3ccc(N4CCN(C)CC4)cc3)nc3ccsc23)cc1,53.4%,68.7%,64.3%,73.7%,49.2%,27.1%,73.2%,54.5%,-11.6% (active),32.7%,58.7%,-94.8% (active),44.4%,-53.1% (active),60.4%,44.8%,-89.9% (active),-17.7% (active),-7.88% (active)
CC(=O)c1ccc(NC(=O)NCn2c(=O)[nH]c3ccccc3c2=O)cc1,103%,87.3%,93.8%,96.3%,112%,79.5%,90.2%,97.7%,102%,109%,104%,93.2%,95.1%,97.4%,128%,92.7%,90.6%,98.6%,110%
O=C(CS(=O)(=O)c1oc(-c2ccc(Cl)cc2)nc1S(=O)(=O)c1ccccc1)N1CCCC1,17.1%,71.9%,83.9%,93.5%,73.3%,-73% (active),-89.3% (active),79.1%,-44.3% (active),-91% (active),-100% (active),-99.2% (active),-88.3% (active),-97.8% (active),74.5%,80.8%,-78.6% (active),-77.8% (active),-31.5% (active)
CCN1CCN(c2ccc(NC(=O)Nc3ccc(-c4cc(C(=O)NC)c5ncccc5n4)cc3)cc2C(F)(F)F)CC1,-99% (active),-61.9% (active),-100% (active),-92.2% (active),-100% (active),-81.8% (active),-93.3% (active),-88.4% (active),-100% (active),-76.3% (active),-100% (active),-100% (active),-100% (active),-94.4% (active),-77.5% (active),-99% (active),-100% (active),-96.7% (active),-100% (active)
O=C1CCC(N2Cc3c(C#CCCCNC(=O)c4ccc(NC(=O)[C@@H]5NC6(CCCCC6)[C@@]6(C(=O)Nc7cc(Cl)ccc76)[C@H]5c5cccc(Cl)c5F)cc4)cccc3C2=O)C(=O)N1 (some centres undefined),74.4%,24.1%,77.5%,72.7%,33.1%,39.3%,70.3%,34.5%,48.4%,70.5%,82.1%,17.7%,52%,46.3%,70.3%,54.8%,35.1%,60.5%,50.1%
CC(=O)Nc1nc(-c2ccc(N3CCN(C)CC3)c(NS(=O)(=O)c3cccc4c(N(C)C)cccc34)c2)cs1,58.1%,75.5%,64.7%,69.7%,58.9%,50.6%,59.6%,71.3%,34.4%,47.4%,76.2%,-35.6% (active),65%,19.6%,78.5%,-58.7% (active),16%,-6.28% (active),-57.5% (active)
CN1CCN(c2ccc(Nc3nc(N4CCN(S(=O)(=O)c5ccc(F)cc5)CC4)c4sccc4n3)cc2)CC1,-64.4% (active),-74.7% (active),-88% (active),-49.6% (active),-73% (active),-66.3% (active),-86.4% (active),-48.9% (active),-72.6% (active),-79.9% (active),-84% (active),-97.9% (active),-94.6% (active),-89.1% (active),-72.3% (active),-88.5% (active),-100% (active),-86.1% (active),-56.9% (active)
C=C[C@H]1[C@H](O[C@@H]2OC(CO)[C@@H](O)[C@H](O)C2OC(=O)c2c(O)cc(O)cc2-c2cccc(O)c2)OC=C2C(=O)OCC[C@H]21 (some centres undefined),96.5%,98.8%,93.8%,93.6%,107%,132%,106%,95.3%,105%,107%,105%,92.6%,96.1%,104%,101%,96.2%,104%,90.8%,101%
CC(=C(c1ccc(OCCN2CCCCCC2)cc1)c1ccc(OCCN2CCCCCC2)cc1)c1ccc(Cl)cc1,-96% (active),-89.8% (active),-100% (active),-96.8% (active),-54.1% (active),-74.3% (active),-92.7% (active),-98.4% (active),-75.7% (active),-93% (active),-96.1% (active),-98.9% (active),-98.8% (active),-99.4% (active),-84.9% (active),-80.6% (active),-100% (active),-96.3% (active),-57.9% (active)
O=C(Nc1ccc(OCc2ccccc2)cc1)Nc1ccc(Cl)c(C(F)(F)F)c1,-5.44% (active),-27.7% (active),7% (active),5.97% (active),3.69% (active),-38.7% (active),-20.3% (active),5.97% (active),17.9%,-72.7% (active),13%,-30.8% (active),-20% (active),-3.2% (active),14.9%,-26.5% (active),-46.9% (active),-20.7% (active),19.3%
CC1(C)CC[C@]2(C(=O)N3CCOCC3)CC[C@]3(C)C(=CC[C@@H]4[C@@]5(C)CC[C@H](NCO)C(C)(C)[C@@H]5CC[C@]43C)[C@H]2C1,-88.1% (active),-88.3% (active),-97.8% (active),-73.8% (active),-92.7% (active),-64.3% (active),-79.8% (active),-85.8% (active),-88.2% (active),-72.7% (active),-89.4% (active),-96.6% (active),-97.6% (active),-95% (active),-76.5% (active),-87.2% (active),-96.8% (active),-93.9% (active),-84.6% (active)
O=C(c1ccc(-n2c(=O)[nH]c3ccccc3c2=O)cc1)N1CCOCC1,116%,99.6%,98.7%,134%,109%,99.8%,101%,119%,99.5%,110%,105%,97.5%,95.5%,127%,88.1%,102%,93.8%,127%,99.3%
